PubChem BioAssay AID1159580 (chemical genetic matrix, 2015)
Screen size: about 5,500 compounds; about 2,000 (36%) were called active. Roughly 18% stayed inconclusive and do not appear here. No stated cut-off is given here; in the data, active means normalized growth mostly below about 0.91 (no sharp cut-off); inconclusive means no clear call, values can overlap the other calls; inactive means mostly above about 0.92. This is one part of the list.

Test: chemical genetic growth profiling, strain panel (AID 1159580);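 further: tested at 20 µM; growth read once vehicle control cultures reached saturation at 30 °C; 1 = growth at the plate median or of vehicle wells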
Details: S. cerevisiae deletion strains, growth OD
[1] = locus YAR019C, strain CDC15, stronger effect = lower value
[2] = locus YBL105C, strain PKC1, stronger effect = lower value
[3] = locus YBR135W, strain CKS1, stronger effect = lower value
[4] = locus YBR136W, strain MEC1, stronger effect = lower value
[5] = locus YBR160W, strain CDC28, stronger effect = lower value
[6] = locus YDL017W, strain CDC7, stronger effect = lower value
[7] = locus YDL028C, strain MPS1, stronger effect = lower value
[8] = locus YDL101C, strain DUN1, stronger effect = lower value
[9] = locus YDL108W, strain KIN28, stronger effect = lower value
[10] = locus YDL132W, strain cdc53, stronger effect = lower value
[11] = locus YDL214C, strain PRR2, stronger effect = lower value
[12] = locus YDR052C, strain DBF4, stronger effect = lower value
[13] = locus YDR054C, strain cdc34, stronger effect = lower value
[14] = locus YDR226W, strain ADK1, stronger effect = lower value
[15] = locus YDR477W, strain SNF1, stronger effect = lower value
[16] = locus YER123W, strain YCK3, stronger effect = lower value
[17] = locus YER133W, strain GLC7, stronger effect = lower value
[18] = locus YFL009W, strain cdc4, stronger effect = lower value
[19] = locus YFL029C, strain CAK1, stronger effect = lower value
[20] = locus YFR003C, strain YPI1, stronger effect = lower value
[21] = locus YFR019W, strain FAB1, stronger effect = lower value
[22] = locus YFR028C, strain CDC14, stronger effect = lower value
[23] = locus YGR040W, strain KSS1, stronger effect = lower value
[24] = locus YGR052W, strain FMP48, stronger effect = lower value
[25] = locus YGR092W, strain DBF2, stronger effect = lower value
[26] = locus YHR030C, strain SLT2, stronger effect = lower value
[27] = locus YHR079C, strain IRE1, stronger effect = lower value
[28] = locus YHR082C, strain KSP1, stronger effect = lower value
[29] = locus YHR205W, strain SCH9, stronger effect = lower value
[30] = locus YIL147C, strain SLN1, stronger effect = lower value
[31] = locus YJL095W, strain BCK1, stronger effect = lower value
[32] = locus YJL128C, strain PBS2, stronger effect = lower value
[33] = locus YJL157C, strain FAR1, stronger effect = lower value
[34] = locus YJR016C, strain ILV3, stronger effect = lower value
[35] = locus YJR066W, strain TOR1 (second series), stronger effect = lower value
[36] = locus YJR066W, strain TOR1, stronger effect = lower value
[37] = locus YKL048C, strain ELM1, stronger effect = lower value
[38] = locus YKL067W, strain YNK1, stronger effect = lower value
[39] = locus YKL101W, strain HSL1, stronger effect = lower value
[40] = locus YKL193C, strain SDS22, stronger effect = lower value
[41] = locus YKL203C, strain TOR2, stronger effect = lower value
[42] = locus YLR113W, strain HOG1, stronger effect = lower value
[43] = locus YLR133W, strain CKI1, stronger effect = lower value
[44] = locus YLR403W, strain SFP1, stronger effect = lower value
[45] = locus YML070W, strain DAK1, stronger effect = lower value
[46] = locus YMR001C, strain CDC5, stronger effect = lower value
[47] = locus YMR205C, strain PFK2 (second series), stronger effect = lower value
[48] = locus YMR277W, strain FCP1, stronger effect = lower value
[49] = locus YNL006W, strain LST8, stronger effect = lower value
[50] = locus YNL020C, strain ARK1, stronger effect = lower value
[51] = locus YNL161W, strain CBK1, stronger effect = lower value
[52] = locus YNL183C, strain NPR1, stronger effect = lower value
[53] = locus YNL207W, strain RIO2, stronger effect = lower value
[54] = locus YNL222W, strain SSU72, stronger effect = lower value
[55] = locus YNL307C, strain MCK1 (second series), stronger effect = lower value
[56] = locus YOL078W, strain AVO1, stronger effect = lower value
[57] = locus YOL136C, strain PFK27, stronger effect = lower value
[58] = locus YOR061W, strain CKA2, stronger effect = lower value
[59] = locus YOR119C, strain RIO1, stronger effect = lower value
[60] = locus YOR231W, strain MKK1, stronger effect = lower value
[61] = locus YOR329C, strain SCD5, stronger effect = lower value
[62] = locus YPL031C, strain PHO85, stronger effect = lower value
[63] = locus YPL153C, strain RAD53, stronger effect = lower value
[64] = locus YPL204W, strain HRR25, stronger effect = lower value
[65] = locus YPL209C, strain IPL1, stronger effect = lower value
[66] = locus YPL256C, strain CLN2, stronger effect = lower value
[67] = locus YPR025C, strain CCL1, stronger effect = lower value
[68] = locus YPR106W, strain ISR1, stronger effect = lower value
[69] = locus YPR111W, strain DBF20, stronger effect = lower value
[70] = strain NNK1, stronger effect = lower value
[71] = strain TSCII, stronger effect = lower value

Measured: normalized growth

CC(=O)c1ccc(Cl)c(N=Cc2cc(Br)cc(Br)c2O)c1
active: [1] 0.107 | [2] 0.0938 | [3] 0.0994 | [4] 0.112 | [5] 0.127 | [6] 0.104 | [7] 0.12 | [8] 0.118 | [9] 0.127 | [10] 0.402 | [11] 0.106 | [12] 0.303 | [13] 0.166 | [14] 0.621 | [15] 0.109 | [16] 0.115 | [17] 0.105 | [18] 0.0929 | [19] 0.0974 | [20] 0.0995 | [21] 0.0995 | [22] 0.102 | [23] 0.103 | [24] 0.128 | [25] 0.102 | [26] 0.141 | [27] 0.124 | [28] 0.134 | [29] 0.00344 | [30] 0.104 | [31] 0.141 | [32] 0.0977 | [33] 0.0879 | [34] 0.0892 | [35] 0.091 | [36] 0.12 | [37] 0.114 | [38] 0.0955 | [39] 0.112 | [40] 0.0908 | [41] 0.113 | [42] 0.161 | [43] 0.0941 | [44] -0.00302 | [45] 0.099 | [46] 0.0969 | [47] 0.0844 | [48] 0.0941 | [49] 0.0893 | [50] 0.103 | [51] 0.0859 | [52] 0.119 | [53] 0.0975 | [54] 0.0926 | [55] 0.103 | [56] 0.0827 | [57] 0.102 | [58] 0.0946 | [59] 0.102 | [60] 0.119 | [61] 0.0861 | [62] 0.105 | [63] 0.0925 | [64] 0.0963 | [65] 0.0856 | [66] 0.144 | [67] 0.0958 | [68] 0.0925 | [69] 0.106 | [70] 0.102 | [71] 0.102

Cc1c(C)c(C)c(C(=O)c2ccc(N=Cc3cc(Cl)cc(Cl)c3O)cc2)c(C)c1C
active: [11] 0.681 | [12] 0.904 | [15] 0.573 | [16] 0.464 | [17] 0.527 | [21] 0.625 | [23] 0.63 | [25] 0.239 | [26] 0.262 | [27] 0.338 | [29] 0.509 | [31] 0.233 | [33] 0.503 | [35] 0.6 | [36] 0.458 | [37] 0.55 | [38] 0.663 | [41] 0.662 | [42] 0.585 | [43] 0.523 | [44] 0.459 | [45] 0.502 | [47] 0.645 | [50] 0.469 | [55] 0.503 | [57] 0.382 | [58] 0.493 | [59] 0.663 | [60] 0.446 | [62] 0.583 | [63] 0.504 | [64] 0.483 | [66] 0.403
inactive: [1] 0.929 | [2] 0.934 | [3] 0.94 | [4] 0.925 | [5] 0.944 | [6] 0.926 | [7] 0.941 | [8] 0.949 | [9] 0.944 | [10] 0.926 | [13] 0.918 | [14] 0.923 | [18] 0.922 | [19] 0.932 | [20] 0.922 | [22] 0.941 | [24] 0.605 | [28] 0.631 | [30] 0.926 | [32] 0.927 | [34] 0.944 | [39] 0.735 | [40] 0.93 | [46] 0.938 | [48] 0.929 | [49] 0.938 | [51] 0.925 | [52] 0.655 | [53] 0.937 | [54] 0.94 | [56] 0.94 | [61] 0.921 | [65] 0.925 | [67] 0.937 | [68] 0.938 | [69] 0.941 | [70] 0.939 | [71] 0.925
